# In ChEMBL document CHEMBL3988442, “University of Dundee, Small-Polar-MMV Screening Library” (2021):
# Molecular target: AMP-activated protein kinase, AMPK (Homo sapiens) (UniProt P54646+O43741+P54619+Q9UGJ0+Q9Y478+Q13131+Q9UGI9)
# Experiment: AMP-dependent Kinase enzyme assay. An in vitro enzyme assay that detects ADP turnover that is directly proportional to AMPK activity. This uses naive AMPK that is activated during the assay with MK-8722
# Assay type: functional
# Design: scale not given: direction of the effect not stated beside the values
# Conditions: 30 µM
row,SMILES,Percent Effect
1,Cn1ccnc1-c1cn(CCc2nnc(N)s2)nn1,-14.9%
2,O=C(NCc1nc[nH]n1)c1cc(COc2cccc(C(F)(F)F)c2)[nH]n1,-6.06%
3,CN(CCc1ccncc1)Cc1c(C2CCCC2)[nH]c2ncccc12,9.38%
4,COC(=O)C1CN(Cc2ccn(-c3ccc(F)cc3)n2)C[C@@H](C)O1 (some centres undefined),-6.96%
5,Cc1cc(C)c(C(=O)N(C)CCN(C)C(=O)c2[nH]c(C)cc2C)[nH]1,-2.87%
6,Cc1cc(NC(=O)N2CCN(c3cccs3)CC2)ccc1C(N)=O,6.86%
7,FC(F)(F)c1ccnc(N2CCCN(Cc3ccccn3)CC2)n1,-1.31%
8,CC(C)Cc1nc(C[S+]([O-])CC(=O)NCc2ccccc2)no1 (centres undefined),0.747%
9,COc1cccc(Cn2ncnc2CCC(C)N2CCN(C)CC2)c1 (centres undefined),-1.98%
10,O=S(=O)(c1ccccc1N1CC(n2cccn2)C1)C(F)(F)F,16%
11,NC(=O)CC1CCN(c2cncc(OCc3ccccc3)n2)CC1,20.6%
12,CC(C)[C@@H]1CN(C(=O)CN(C)Cc2ccccc2)C[C@H]1C(=O)O,2.94%
13,Cc1cnn(CCCNC(=O)NC(C)C(=O)Nc2ccccc2)c1 (centres undefined),4.78%
14,COc1ccc(NCCC(=O)NCc2cccnc2N(C)C)cc1,22.9%
15,CCOc1ccccc1-n1c(C2CC(=O)N(C)C2)n[nH]c1=O (centres undefined),7.89%
16,COc1ccc(S(=O)(=O)N2CCOC(C)(C(N)=O)C2)cc1 (centres undefined),15.5%
17,CN(CCc1ccccn1)c1cnn(C)c(=O)c1Br,-11.5%
18,Cc1nccn1CCCN1CCC(c2nccn2CC2CCC2)CC1,-9.78%
19,CCCn1nnnc1COC(=O)C1COc2ccccc2O1 (centres undefined),3%
